Measurements as given in PubChem BioAssay.
Potency and affinity values are given separately. Inconclusive results are not listed. Active and inactive are the calls of the source. Unless noted, the rule behind the calls is not given here.

Legend:
[1] = cytotoxicity in PAX8-dependent RMG-1 cells, dose response, cell-based, cherry-pick (AID 687029;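 active = signal drop whose fitted half-maximal concentration is at most twice the top valid dose, in every test run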;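 note: cells exposed to compound for 96 hours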)
[2] = cytotoxicity in IOSE-T80 ovarian epithelial cells, dose response, selectivity assay for PAX8 inhibitor project, cell-based, cherry-pick (AID 687032;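 active = fitted half-maximal concentration for viability loss no higher than twice the top valid dose, in every repeat run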;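 note: cells exposed to compound for 96 h before reading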)
[3] = inhibitors of CMV-promoter luciferase reporter, dose response, counter-screen for Pax8 inhibitor project, cell-based, HEK293, luminescence, dry powder (AID 743020;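 active = signal-lowering compounds whose fitted half-maximal concentration is at or below twice the top tested dose in every run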;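 note: HEK293 cells stably expressing the CMV luciferase reporter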)
[4] = non-specific cell cytotoxicity, dose response, cytotoxicity control for PAX8 inhibitor project, plate reader, dry powder samples (AID 743021)
[5] = IOSE-T80 ovarian epithelial cell cytotoxicity, dose response, cytotoxicity control for PAX8 inhibitor project, plate reader, dry powder samples (AID 743045);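 note: more negative values mean more cell killing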
[6] = A2780 ovarian cancer cell cytotoxicity, dose response, cytotoxicity control, plate reader, dry powder samples (AID 743046)
[7] = cytotoxicity in OVCAR8 ovarian cancer cells, dose response, PAX8 project, cell-based, plate reader, dry powder samples (AID 743197)

Measured: outcome

COc1cccc2sc(N(CCCN(C)C)C(=O)CCS(=O)(=O)c3ccccc3)nc12
not listed: [7]
inactive: all other assays above

C[C@@H]1CN([C@@H](C)CO)C(=O)Cc2cc(NS(=O)(=O)c3ccc(F)cc3)ccc2O[C@H]1CN(C)Cc1ccc(Cl)c(Cl)c1
not listed: [6] | [7]
inactive: all other assays above

COc1ccc2c3c(n(C)c2c1)[C@H](CO)N(C(=O)Nc1ccc(F)cc1)CC31CCN(C(=O)c2ccc3c(c2)OCO3)CC1
not listed: [6] | [7]
inactive: all other assays above

C[C@@H]1CCCCO[C@@H](CN(C)Cc2ccccc2)[C@H](C)CN([C@@H](C)CO)C(=O)c2cc(NC(=O)Nc3ccc(C(F)(F)F)cc3)ccc2O1
not listed: [6] | [7]
inactive: all other assays above

C[C@H]1CCCCO[C@@H](CN(C)Cc2ccc(C(F)(F)F)cc2)[C@@H](C)CN([C@@H](C)CO)C(=O)c2cc(NS(=O)(=O)c3ccccc3)ccc2O1
not listed: [7]
inactive: all other assays above

CCCC#Cc1ccc([C@H]2[C@@H](CO)N3CCCCN(S(=O)(=O)Cc4ccccc4)C[C@H]23)cc1
not listed: [7]
inactive: all other assays above

C[C@@H]1CN([C@@H](C)CO)C(=O)Cc2cc(NC(=O)Nc3ccc(C(F)(F)F)cc3)ccc2O[C@H]1CN(C)Cc1ccc2c(c1)OCO2
not listed: [7]
inactive: all other assays above

C[C@@H]1CCCCO[C@@H](CN(C)Cc2ccc(C(F)(F)F)cc2)[C@H](C)CN([C@H](C)CO)C(=O)c2cc(NS(=O)(=O)c3ccc(F)cc3)ccc2O1
not listed: [6] | [7]
inactive: all other assays above

C[C@@H]1CCCCO[C@H](CN(C)Cc2ccc(C(F)(F)F)cc2)[C@H](C)CN([C@@H](C)CO)C(=O)c2cc(NC(=O)Nc3ccc4c(c3)OCO4)ccc2O1
not listed: [6] | [7]
inactive: all other assays above

Cc1ccc(S(=O)(=O)Nc2ccc3c(c2)C(=O)N([C@@H](C)CO)C[C@H](C)[C@@H](CN(C)Cc2ccc(C(F)(F)F)cc2)OCCCC[C@H](C)O3)cc1
not listed: [6] | [7]
inactive: all other assays above

C[C@H](CO)N1C[C@H](C)[C@@H](CN(C)Cc2ccc(-c3ccccc3)cc2)Oc2ccc(NS(=O)(=O)c3ccc(F)cc3)cc2CC1=O
not listed: [7]
inactive: all other assays above

O=C(c1cc(-c2cccs2)on1)N1CCN(C(c2ccccc2)c2ccccc2)CC1
not listed: [7]
inactive: all other assays above

CCc1ccc(/C=C2\SC(=S)N(CCCC(=O)N(CCO)c3ccccc3)C2=O)cc1
not listed: [7]
inactive: all other assays above

COc1cccc(-c2ccc3c(c2)[C@@H]2[C@@H](CCN2S(=O)(=O)c2ccccc2OC)[C@H](CO)N3C)c1
not listed: [7]
inactive: all other assays above

O=C(c1ccccc1F)N1CC(=O)N2[C@@H](CO)[C@@H](c3ccc(C#Cc4ccc(F)cc4)cc3)[C@@H]2C1
not listed: [7]
inactive: all other assays above

OC[C@@H]1[C@H](c2ccc(-c3ccc(F)cc3)cc2)[C@@H]2CN(CCC(F)(F)F)CCCCN12
not listed: [7]
inactive: all other assays above

Cc1ccc(S(=O)(=O)N(C)C[C@H]2OCCCC[C@H](C)Oc3ccc(NS(=O)(=O)c4ccc(F)cc4)cc3C(=O)N([C@H](C)CO)C[C@@H]2C)cc1
not listed: [7]
inactive: all other assays above

C[C@@H]1CN([C@H](C)CO)C(=O)c2cc(NS(=O)(=O)c3ccc(Cl)cc3)ccc2O[C@@H](C)CCCCO[C@H]1CN(C)Cc1ccc2c(c1)OCO2
not listed: [7]
inactive: all other assays above

COc1ccccc1NC(=O)N1CCCCN2[C@@H](CO)[C@@H](c3ccc(C#Cc4ccccc4)cc3)[C@@H]2C1
not listed: [7]
inactive: all other assays above

C[C@@H]1CN([C@H](C)CO)C(=O)c2c(c3ccccc3n2C)-c2ccccc2CO[C@H]1CN(C)S(=O)(=O)c1ccc(C(F)(F)F)cc1
not listed: [6] | [7]
inactive: all other assays above

C[C@H]1CCCCO[C@H](CN(C)Cc2ccc(C(F)(F)F)cc2)[C@@H](C)CN([C@@H](C)CO)C(=O)c2cc(NC(=O)Cc3ccccc3)ccc2O1
not listed: [7]
inactive: all other assays above

C[C@@H]1CN([C@H](C)CO)C(=O)c2cc(NC(=O)Nc3ccc(C(F)(F)F)cc3)ccc2O[C@@H](C)CCCCO[C@H]1CN(C)C(=O)Nc1ccc(C(F)(F)F)cc1
not listed: [6] | [7]
inactive: all other assays above

C[C@H]1CCCCO[C@@H](CN(C)Cc2ccc(C(F)(F)F)cc2)[C@@H](C)CN([C@@H](C)CO)C(=O)c2cc(NC(=O)Nc3ccc4c(c3)OCO4)ccc2O1
not listed: [7]
inactive: all other assays above

C[C@@H]1CN([C@H](C)CO)C(=O)c2cc(NC(=O)CCC(F)(F)F)ccc2O[C@@H](C)CCCCO[C@@H]1CN(C)Cc1ccc(Cl)c(Cl)c1
not listed: [6] | [7]
inactive: all other assays above

C[C@@H]1CN([C@@H](C)CO)C(=O)c2cc(NC(=O)Nc3ccc(C(F)(F)F)cc3)ccc2O[C@H]1CN(C)C(=O)Nc1ccc(C(F)(F)F)cc1
not listed: [7]
inactive: all other assays above

O=C1CN(S(=O)(=O)Cc2ccccc2)C[C@@H]2[C@@H](c3ccc(C#CCC4CCCC4)cc3)[C@@H](CO)N12
not listed: [6] | [7]
inactive: all other assays above

COc1ccc(S(=O)(=O)Nc2ccc3c(c2)C(=O)N([C@H](C)CO)C[C@@H](C)[C@@H](CN(C)Cc2ccc(C(F)(F)F)cc2)OCCCC[C@@H](C)O3)cc1
not listed: [6] | [7]
inactive: all other assays above

C[C@@H]1CN([C@@H](C)CO)C(=O)Cc2cc(NS(=O)(=O)c3ccc(F)cc3)ccc2O[C@H]1CN(C)Cc1ccc(C(F)(F)F)cc1
not listed: [7]
inactive: all other assays above

C[C@@H]1CN([C@@H](C)CO)C(=O)c2cc(NC(=O)Nc3ccc(C(F)(F)F)cc3)ccc2O[C@@H](C)CCCCO[C@H]1CN(C)Cc1ccc2c(c1)OCO2
not listed: [7]
inactive: all other assays above

COc1ccccc1S(=O)(=O)N(C)C[C@H]1Oc2cc(C#CCC3CCCC3)ccc2S(=O)(=O)N([C@H](C)CO)C[C@H]1C
not listed: [6] | [7]
inactive: all other assays above

COc1ccc(S(=O)(=O)Nc2ccc3c(c2)C(=O)N([C@H](C)CO)C[C@@H](C)[C@H](CN(C)S(=O)(=O)c2ccc(Cl)cc2)OCCCC[C@H](C)O3)cc1
not listed: [7]
inactive: all other assays above

C[C@@H]1CN([C@H](C)CO)C(=O)c2cc(NC(=O)Nc3ccc4c(c3)OCO4)ccc2O[C@@H](C)CCCCO[C@H]1CN(C)Cc1ccc(C(F)(F)F)cc1
not listed: [6] | [7]
inactive: all other assays above

C[C@@H]1CCCCO[C@@H](CN(C)Cc2ccc(C(F)(F)F)cc2)[C@H](C)CN([C@@H](C)CO)C(=O)c2cc(NC(=O)Cc3ccccc3)ccc2O1
not listed: [7]
inactive: all other assays above

C[C@@H]1CCCCO[C@H](CN(C)Cc2ccc(C(F)(F)F)cc2)[C@@H](C)CN([C@@H](C)CO)C(=O)c2cc(NS(=O)(=O)c3ccc(F)cc3)ccc2O1
not listed: [6] | [7]
inactive: all other assays above

O=C(Nc1cccc(F)c1)N1CCCCN2[C@@H](CO)[C@@H](c3ccc(C#Cc4ccccc4)cc3)[C@@H]2C1
not listed: [7]
inactive: all other assays above

COc1ccc(S(=O)(=O)Nc2ccc3c(c2)C(=O)N([C@H](C)CO)C[C@H](C)[C@@H](CN(C)S(=O)(=O)c2ccc(F)cc2)OCCCC[C@H](C)O3)cc1
not listed: [6] | [7]
inactive: all other assays above

O=S(=O)(Nc1cccc2cccnc12)c1ccccc1
not listed: [7]
inactive: all other assays above

C[C@@H]1CN([C@@H](C)CO)C(=O)c2cc(NS(=O)(=O)c3ccc(F)cc3)ccc2O[C@@H](C)CCCCO[C@@H]1CN(C)Cc1ccc(C(F)(F)F)cc1
not listed: [6] | [7]
inactive: all other assays above

C[C@@H]1CN([C@@H](C)CO)C(=O)c2cc(NC(=O)Nc3ccc(C(F)(F)F)cc3)ccc2O[C@@H](C)CCCCO[C@H]1CN(C)Cc1ccncc1
not listed: [7]
inactive: all other assays above

C[C@H](CO)N1C[C@H](C)[C@H](CN(C)Cc2ccc(C(F)(F)F)cc2)OCCCC[C@H](C)Oc2ccc(NC(=O)Nc3ccc4c(c3)OCO4)cc2C1=O
inactive: all assays above

O=C1CN(S(=O)(=O)Cc2ccccc2)C[C@@H]2[C@H](c3ccc(C#Cc4ccc(F)cc4)cc3)[C@H](CO)N12
not listed: [6]
inactive: all other assays above
